Source: PubChem BioAssay
TEAD-YAP block: TEAD-YAP interaction inhibition, primary screen, TEAD-YAP interaction inhibitor project, luminescence, HEK-TIYL cells; actives 1.4% (n = 640,000); AID 1259422, 2018; inhibition, % at 9.12 µM; TEAD-Gal4/YAP UAS-luciferase luminescence; in the data active = inhibition above about 32%
MITF primary: MITF inhibitors, primary screen, biochemical, AlphaScreen, human. Microphthalmia-associated transcription factor (Homo sapiens), O75030. AlphaScreen MITF homodimerization, bead proximity signal. inhibition, % at 2.6 µM. actives 0.91% (n = 650,000); in the data active = inhibition above about 50%
GPR151 ag: activators of human GPR151, primary screen, cell-based, PathHunter beta-arrestin, luminescence | activation, % at 11.2 µM | PathHunter beta-arrestin GPR151 cells | G-protein coupled receptor 151 (Homo sapiens), Q8TDV0 | actives 1% (n = 650,000); in the data active = activation above about 4.9%
FBW7 activator: FBW7 E3 ligase activators, primary screen, biochemical, AlphaScreen, human | F-box/WD repeat-containing protein 7 (Homo sapiens), Q969H0 | AlphaScreen FBW7–phospho-cyclin E peptide binding, activator screen | normalized activity (activation), % at 26.1 µM | actives 0.13% (n = 650,000); in the data active = normalized activity above about 1.9%;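 also: purified mutant Fbw7 with reduced substrate affinity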
GPR151 conf act: GPR151 activators, triplicate retest, confirmation, cell-based, PathHunter beta-arrestin, luminescence | shares compounds with GPR151 ag | GPR151 PathHunter beta-arrestin cells, 90 min; % of EA-reagent control over plate median | activation, % at 11.2 µM | 6,700 tested, under 10 active;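 active = mean percent activation across replicates above the confirmation screen cutoff of 4.91%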
GPR119 counter: GPR119 activators in beta-arrestin cells, counter-screen for GPR151 activator project, cell-based, PathHunter beta-arrestin, luminescence, triplicate. shares compounds with GPR151 ag. 90 min; 0 = compound-well median, 100 = enzyme-acceptor control. activation, % at 11.2 µM. actives 0.3% (n = 6,700). AID 1508611, 2020;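 active = mean percent activation in the counterscreen above 29.09%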;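 also: counterscreen on off-target GPR119 to flag nonselective hits from the GPR151 activator screen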
Target sequence (Q8TDV5 whole entry, looked up): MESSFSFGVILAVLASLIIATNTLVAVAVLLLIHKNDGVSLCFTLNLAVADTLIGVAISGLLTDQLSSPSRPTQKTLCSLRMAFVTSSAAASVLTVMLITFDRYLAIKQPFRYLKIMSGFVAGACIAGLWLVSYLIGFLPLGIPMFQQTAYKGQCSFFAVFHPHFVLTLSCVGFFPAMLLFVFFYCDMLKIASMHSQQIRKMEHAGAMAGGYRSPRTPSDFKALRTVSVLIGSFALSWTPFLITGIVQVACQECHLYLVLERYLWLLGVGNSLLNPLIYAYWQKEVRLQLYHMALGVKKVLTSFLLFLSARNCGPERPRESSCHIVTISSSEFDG
A number is an active result; . = inactive; / = no result given; ! = not confirmed by another sample. Rows were chosen to be rich in hits. Some 3.4% of all compounds tested hit in one or more screens of this group.

SMILES	TEAD-YAP block	MITF primary	GPR151 ag	FBW7 activator	GPR151 conf act	GPR119 counter
COc1ccc(OCC(=O)N2CCN(C(=O)c3ccccc3)CC2)cc1	.	.	8.4	.	.	.
Nc1ccc2oc(-c3ccccc3Br)nc2c1	.	.	.	.	/	/
COc1cccc2cc(-c3ccc4c(c3)OCO4)c(=O)oc12	.	.	5.2	.	.	.
CCOc1cc(Br)c(/C=C/C(=O)O)cc1OC	.	.	5.3	.	.	.
CC(=O)OCC(=O)C12OC(C)(C)O[C@@H]1C[C@H]1[C@@H]3C[C@H](F)C4=CC(=O)C=CC4(C)[C@@]3(F)[C@@H](O)CC12C (stereo not given in full)	/	.	.	.	/	/
Cc1c(Br)c(C(F)(F)F)nn1CC(=O)Nc1cccc(O)c1	.	.	10.0	.	.	.
COc1ccccc1NC(=O)NCc1nc(N)n(C(=O)Nc2ccccc2OC)n1	.	.	5.2	.	.	.
Cc1ccc(NC(=S)NNC(=O)C(N)=O)c(C)c1	.	.	.	.	/	/
COCCNS(=O)(=O)c1ccc(Cl)c(C(F)(F)F)c1	.	.	8.8	.	.	.
COc1cccc(-c2nc(C=Nc3ccc(C)cc3Br)c(O)o2)c1	.	.	.	.	/	/
CCOc1ccc(NC(=O)c2cnc(N3CCN(c4ncccn4)CC3)c3ccccc23)cc1	.	.	.	.	/	/
O=c1c2c(nc3ccccn13)CCN(C(=S)Nc1ccccc1)C2	.	.	.	.	/	/
O=S(=O)(N/N=C/c1cccc(Cl)c1)c1ccc(Cl)cc1	.	.	5.2	.	.	.
Cc1ccc2c(c1)c(=O)c1ccccc1n2CCCC(=O)Nc1ccc(Br)cn1	38	.	17	.	.	.
CCCN(CCC)S(=O)(=O)c1ccc(C(=O)N=c2sc3cc(C)ccc3n2C)cc1	.	.	.	.	/	/
CCOc1ccccc1NS(=O)(=O)c1ccc(OC)c(Cl)c1	.	.	5.5	.	.	.
CCOC(=O)CNC(=O)c1ccc(OC)c(Br)c1	.	.	5.6	.	.	.
CCN(c1cccc(C)c1)S(=O)(=O)c1cc(C(=O)Nc2ccc(Br)cc2)ccc1F	.	.	.	.	/	/
Oc1oc(-c2ccccc2Br)nc1C=Nc1ccc(Br)cc1	.	.	.	.	/	/
CCC(=O)Nc1nc(-c2cccc(Br)c2)cs1	.	.	.	.	/	/
Cc1cc(Br)ccc1OCC(=O)NNC(=O)c1ccco1	.	.	.	.	/	/
CCOc1ccccc1C(=O)Nc1cccc(C(F)(F)F)c1	.	.	.	.	/	/
COc1ccc(C(Nc2cccc(C)n2)c2ccc3cccnc3c2O)cc1 (stereo not given)	87.9	.	6.7	.	.	.
Cc1cccc(Nc2ncnc3c2c(-c2ccccc2)cn3-c2ccc(Br)cc2)c1	.	.	.	.	/	/
OCCC1CN(Cc2cn[nH]c2-c2ccccc2)CCN1Cc1ccsc1 (stereo not given)	.	.	.	.	/	/
SMILES	TEAD-YAP block	MITF primary	GPR151 ag	FBW7 activator	GPR151 conf act	GPR119 counter
CCCCOc1ccc(C(=O)Nc2c3c(nn2-c2ccc([N+](=O)[O-])cc2)CSC3)cc1	.	.	.	.	/	/
C#CCSc1nc(-c2ccccc2)cc(-c2ccccc2OC)c1C#N	.	.	.	.	/	/
Cc1ccc(NC(=O)c2ccccc2Cl)cc1C	.	.	.	.	/	/
O=C(COC(=O)C1CCC(=O)N1)Nc1nc2ccccc2s1 (stereo not given)	.	.	6.0	.	.	.
Cc1ccc(N(C(=O)CCc2ccccc2)C2C=CS(=O)(=O)C2)cc1C (stereo not given)	.	.	5.4	.	.	.
CC(Oc1c(Cl)cccc1Cl)C1=NCCN1 (stereo not given)	.	.	4.9!	.	.	.
C[C@@H]1CC[C@H]2C(=O)O[C@@H](COc3ccc(C(C)(C)C)cc3)CN2[C@@H]1c1ccc(Br)cc1	/	.	5.4	.	.	.
N#CC1=C(N)Oc2c(sc3ccccc23)C1c1cccc2ccccc12 (stereo not given)	.	.	.	.	/	/
Cc1cc(C(=O)Nc2cc(Cl)ccc2O)on1	.	.	10	.	.	.
CCOC(=O)C1=C(C)N(CC(C)C)C(=O)/C1=C\c1ccc(OC)c(OC)c1	.	.	.	.	/	/
CN1C=CC(=C2C(=O)c3ccccc3C2=O)C=C1	.	.	.	.	/	/
Cc1ccc(NC(=O)Cn2nnc(-c3ccccc3NC(=O)c3cccc(C)c3)n2)cc1	.	.	5.0	.	.	.
O=C(NC(=S)Nc1ncccc1O)c1ccccc1Br	.	.	7.6	.	.	.
c1c2c(cc3c1OCCO3)C1CN(C2)Cc2cc3c(cc21)OCCO3	.	.	7.4	.	.	.
Cc1cc(=O)n(C)c(=O)n1Cc1ccccc1	.	.	.	.	/	/
COc1ccc(OC)c(C(=O)COC(=O)c2cc(C)oc2C)c1	.	.	13	.	.	.
O=C1c2ccccc2C(=O)c2c1nc1ccccn21	.	.	.	.	/	/
CC(=O)Nc1ccc(OCC(=O)Nc2ccccc2)cc1	.	.	.	.	/	/
COCC(=O)n1nc(NCc2ccc(OC)cc2)nc1NCc1ccc(OC)cc1	.	.	.	.	/	/
Cc1cccc(C)c1NC(=O)C(=O)NCCc1ccc(F)cc1	.	.	6.4	.	.	.
Nc1nnc(SCC(=O)OCC(=O)Nc2ccc(Br)cc2)s1	.	.	.	.	/	/
COC(=O)c1ccc[n+](CC(=O)c2ccc(Br)cc2)c1	.	.	6.2	.	.	.
Cc1cc([N+](=O)[O-])ccc1NC(=S)NC(=O)COc1ccccc1	.	.	7.3	.	.	.
CC(=O)Nc1ccc(C(=O)N2CCOCC2)cc1	.	.	.	.	/	/
CC(Oc1cccc(Cl)c1)C(=O)Nc1nccs1 (stereo not given)	.	.	6.0	.	.	.
COc1cc2c(cc1OC)[C@@H](c1ccccc1)CN(C)CC2	.	.	7.5	.	.	.
NC(=O)c1ncsc1Nc1ccnc(Nc2ccc(N3CCOCC3)cc2)c1	.	.	.	.	/	/
CCOC(=O)c1cnc2c(OC)cccc2c1Nc1cccc(C(=O)O)c1	.	.	5.3	.	.	.
O=S(=O)(c1cccc2cnccc12)N1CCCNCC1	.	.	9.3!	.	.	.
